The results in this text go back to PubChem BioAssay.

Structures are written as SMILES.

A short description of the assay: mitochondrial membrane potential change in A549 cells, profiling panel, cell-based, JC-1 fluorescence, basal, 24 h, 100 nL (AID 1138).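 Further: A549 lung adenocarcinoma cells under basal conditions with no added stimulus; test concentration not given here.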 The conditions noted are these: higher = more signal.
Turning to `CC(C)[C@@H](OCc1ccccc1)[C@H](C)C=NOC[C@@H](O)COCc1ccco1`, the z-score was -0.541.

In turn, `CC(C)(C)N1C(=O)[C@H]2[C@H]3[C@H](O)C=CC(=O)[C@@H]3CC[C@H]2C1=O` gave a z-score of 0.109.

In the case of `CCOC(=O)[C@H](CC(C)C)NC(=O)CCC1CC(OC(=O)NCc2cccc3ccccc23)CC2(CCCC(COC(=O)NCCOC)O2)O1` (stereo partly specified), the z-score was -0.157.

With `Cc1ccc(S(=O)(=O)n2c3ccccc3c3nnc(C(=O)c4ccccc4)nc32)cc1`, the z-score was -1.99.

For the molecule `CCN1C(=O)[C@H]2[C@H]3[C@H](O)[C@H](O)CC(=NOC[C@H]4O[C@H](c5ccccc5)C=C[C@@H]4Oc4ccc(OC)cc4)[C@@H]3CC[C@H]2C1=O`, the z-score came to 0.385.

As to `Cc1cc2c(c(=O)o1)[C@@H](O)[C@H]1O[C@H]1C2=O`, the z-score is -1.32.

Molecule `C#CCCCON=C1C[C@@H](O)[C@@H](O)[C@@H]2[C@@H]3C(=O)N(c4cccc(Oc5ccccc5)c4)C(=O)[C@@H]3CC[C@H]12` yielded a z-score of 0.8.

As to `CC(CCN1CCc2nc(-c3ccccc3)c(-c3ccccc3)cc2C1)=NOC[C@@H](O)[C@H]1O[C@@H]2OC(C)(C)O[C@@H]2[C@H]1O`, the z-score was 2.07.

Regarding `CC(CCN1CCc2nc(-c3ccccc3)c(-c3ccccc3)cc2C1)=NOC[C@@H](O)COCc1ccco1`, the z-score is 2.

Consider `CSCC[C@@H]1NC(=O)CC=C[C@@H](C)COC(=O)[C@@H](C)COC1=O`, for which the z-score is 1.31.

`CC(=O)Nc1ccc([C@@H]2N[C@H](C(=O)O)CC[C@H]2C)cc1` gave a z-score of 2.05.

In turn, `C#CCCCON=C1[C@H]2CCn3c(=O)n(-c4ccccc4)c(=O)n3[C@H]2[C@H](O)[C@@H]2O[C@H]12` returned a z-score of 0.94.

The molecule `COC(=O)[C@@H]1CC[C@H](C)[C@@H](c2ccc(C)cc2)N1C(=O)c1ccc(C=NOC[C@@H](C)[C@H](OCc2ccccc2)C(C)C)cc1` showed a z-score of 1.26.

As for `CCOC(=O)[C@H](Cc1ccccc1)NC(=O)CCC1CC(OC(=O)NCc2cccc3ccccc23)CC2(CCCC(COC(=O)NCCC(C)C)O2)O1` (stereo partly specified), the z-score is -0.0858.

For the molecule `C=CC[C@@H]1C=C[C@H](ON=C2[C@H]3CCn4c(=O)n(-c5ccccc5)c(=O)n4[C@H]3[C@H](O)[C@@H]3O[C@H]23)[C@@H](CO)O1`, the z-score was -0.544.

As for `CCOC(=O)[C@H](CC(C)C)NC(=O)CCC1CC(OC(=O)NCc2cccc3ccccc23)CC2(CCCC(COC(=O)NCCOc3ccccc3)O2)O1` (stereo partly specified), the z-score was found to be 1.07.

On to `C[C@@H](c1ccccc1)N1C(=O)[C@H]2[C@H]3[C@H](O)[C@H](O)CC(=NOCc4ccccc4)[C@H]3CC[C@H]2C1=O`, for which the z-score worked out at 1.06.

As for `CCCNC(=O)OC[C@H]1O[C@H](CCON=C(C)CCN2CCc3nc(CC)c(CC)cc3C2)C=C[C@@H]1Oc1ccc(OC)cc1`, the z-score turned out to be 0.77.

For `CCCNC(=O)OC[C@H]1O[C@H](CCON=C(C)C)C=C[C@@H]1Oc1ccc(OC)cc1`, the z-score was -0.218.

On to `CC(=O)O[C@H]1C2=CO[C@H](C)[C@H]3[C@H]4C5=C([C@H](O)[C@H]6O[C@H]6C5=O)[C@H](OC4C)[C@@]23C(=O)[C@@H]2O[C@@H]21` (stereo partly specified), for which the z-score was -0.837.

As to `C=CC[C@@H]1C=C[C@H](ON=C[C@@H](C)[C@H](OCc2ccccc2)C(C)C)[C@@H](CO)O1`, the z-score was -0.922.

`COC(=O)CC=C[C@@H](C)[C@@H](C=NOC(C)CN1CCCc2nc(C)c(C)cc21)OC` (stereo partly specified): the z-score is -0.27.

As to `CC(CCN1CCCCc2nc(C)c(C)cc21)=NOC[C@@H](C)[C@H](OCc1ccccc1)C(C)C`, the z-score was determined as 0.37.

Take `CON=C(C)CCC(=O)OC[C@H]1O[C@H](c2ccccc2)C=C[C@@H]1Oc1ccc(OC)cc1`: the z-score amounted to 0.472.

Consider `CON=CC[C@@H]1C=C[C@H](OC(C)=O)[C@@H](COC(C)=O)O1`, for which the z-score worked out at 0.296.

Consider `Cn1c(=O)n2n(c1=O)[C@H]1[C@H](O)[C@@H]3O[C@@H]3C(=O)[C@H]1CC2`, for which the z-score is -0.572.

`COc1ccc(COC(=O)NN=C2C[C@@H](O)[C@@H](O)[C@@H]3[C@@H]4C(=O)N(Cc5ccccc5)C(=O)[C@@H]4CC[C@H]23)cc1`: the z-score worked out at 0.235.

As for `C#CCCCON=C1C[C@@H](O)[C@@H](O)[C@@H]2[C@@H]3C(=O)N(C(C)(C)C)C(=O)[C@@H]3CC[C@@H]12`, the z-score is -0.289.

The molecule `C[C@@H](c1ccccc1)N1C(=O)[C@H]2[C@H]3[C@H](O)[C@H](O)CC(=NO[C@@H]4O[C@H](CO)[C@@H](O)[C@H](O)[C@H]4O)[C@H]3CC[C@H]2C1=O` returned a z-score of 0.296.

The molecule `CCOC(=O)CCN1C(=O)[C@H]2[C@H]3[C@H](O)[C@H](O)CC(=NOCc4ccccc4)[C@H]3CC[C@H]2C1=O` displayed a z-score of 0.229.

`CO[C@H]1COC(=O)[C@@H](C)COC(=O)[C@H](COCc2ccccc2)NC(=O)CC=C[C@H]1C`: the z-score stood at 0.844.

For the molecule `COc1cccc([C@H]2Oc3ccc(OC)cc3C(=NO[C@@H]3O[C@H](COC(C)=O)[C@@H](OC(C)=O)[C@H](OC(C)=O)[C@H]3OC(C)=O)[C@@H]2O)c1`, the z-score is -0.172.

For the molecule `CCOC(=O)[C@H](CC(C)C)NC(=O)CCC1CC(OC(=O)NCc2ccc3c(c2)OCO3)CC2(CCCC(COC(=O)NCc3cccc(C(F)(F)F)c3)O2)O1` (stereo partly specified), the z-score was -0.326.

As for `CCN1C(=O)[C@H]2[C@H]3[C@H](O)[C@H](O)CC(=NOCC(C)C)[C@@H]3CC[C@H]2C1=O`, the z-score is -0.753.

The molecule `COC(=O)[C@H](C)NC(=O)CCC1CC(OC(=O)NCCc2ccc(F)cc2)CC2(CCCC(COC(=O)NCCC(C)C)O2)O1` (stereo partly specified) yielded a z-score of 2.09.

For the molecule `C=CC[C@@H]1C=C[C@H](ON=C(C)CCN2CCc3nc(-c4ccccc4)c(-c4ccccc4)cc3C2)[C@@H](CO)O1`, the z-score came out at 2.3.
